Source: PubChem
This is a sample that favours compounds with a hit; in the whole collection about 21% have one here.
D3 antag: D3 dopamine receptor (human) antagonism; P35462; D3R cells, DiscoveRx beta-arrestin luminescence, antagonist mode; stronger effect = lower value; max response, negative = inhibition, %; 360,000 compounds, 2.5% hits; in the data active = max response below about -50%; inconclusive = no clear call, values can overlap the other calls; also: % is scaled to controls: 0 for no effect and ±100 for the full control effect
Target sequence (P35462 whole entry, looked up): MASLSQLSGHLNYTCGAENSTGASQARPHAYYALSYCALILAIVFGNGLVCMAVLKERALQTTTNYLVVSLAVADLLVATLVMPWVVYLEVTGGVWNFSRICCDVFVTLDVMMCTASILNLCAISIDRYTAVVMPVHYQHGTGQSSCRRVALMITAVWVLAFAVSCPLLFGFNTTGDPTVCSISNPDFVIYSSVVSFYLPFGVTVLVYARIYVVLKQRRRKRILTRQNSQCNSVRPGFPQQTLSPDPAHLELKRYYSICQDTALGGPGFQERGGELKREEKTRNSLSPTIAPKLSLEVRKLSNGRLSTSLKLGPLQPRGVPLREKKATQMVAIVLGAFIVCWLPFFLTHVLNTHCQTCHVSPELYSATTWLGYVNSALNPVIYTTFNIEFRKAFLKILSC
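Cells plated overnight at 1500 cells/well, then exposed to library compounds with dopamine controls for 90 minutes at 37 degrees C. DiscoveRx reagent added for 30–60 minutes at room temperature; luminescence read, quantitative HTS format.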
IL-1B inflam inh: blocks inflammasome-driven IL-1 beta release. THP-1 LPS/ATP IL-1B secretion, AlphaLISA, 16 h; stronger effect = lower value. activity change, % at 57.5 µM. 360,000 compounds, 4.7% hits; in the data active = activity change below about -50%; inconclusive = mostly about -30% to -49%; also: % is scaled to controls: 0 for no effect and ±100 for the full control effect
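Secreted IL-1B measured by AlphaLISA bead assay after 16 h compound exposure of THP-1 cells; compounds (final up to 57.5 uM) added 1 h before LPS (250 ng/mL) and ATP (1.25 mM) stimulation; lower signal means less secretion.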
TDP1 cell CPT: DT40-hTDP1 cell growth loss with CPT; chicken DT40 Tdp1-/-;hTDP1 cells + 20 nM CPT, ATP luminescence, 48 h; Potency, µM (titrated, usually from 46.2 µM), without a hit: at the top dose activity change, negative = growth inhibition, actives largely listed as inhibitors; 420,000 compounds, 12% hits; also: potency is read from the fitted curve at half-maximal effect; % is scaled to controls: 0 for no effect and ±100 for the full control effect; nearly all actives have a fitted effect of over 55% in size
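Cell growth measured by CellTiter-Glo luminescence after a minimum 48 h, 37 C compound exposure with 20 nM CPT in Tdp1-knockout DT40 cells stably expressing hTDP1, seeded 400/well; qHTS titration format.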
ClpP mod: qHTS Assay for Activators of ClpP; ATP-dependent Clp protease proteolytic subunit (Bacillus subtilis (strain 168)), P80244; purified B. subtilis ClpP, FRET peptide cleavage, 20 min; Potency, µM (highest dose often 57.5 µM), inactives show at the highest dose activity change, negative = active; 340,000 compounds, 1.9% hits; active = well fitted falling curve with a large enough effect; inconclusive = small, poorly fitted or top-dose-only effect; inactive = no such curve, though single readings can be large or run the other way; also: potency is read from the fitted curve at half-maximal effect; the source files actives as falling curves though it sought activators and does not explain the sign; nearly all actives have a fitted effect of over 65% in size
Target sequence (P80244 whole entry, looked up): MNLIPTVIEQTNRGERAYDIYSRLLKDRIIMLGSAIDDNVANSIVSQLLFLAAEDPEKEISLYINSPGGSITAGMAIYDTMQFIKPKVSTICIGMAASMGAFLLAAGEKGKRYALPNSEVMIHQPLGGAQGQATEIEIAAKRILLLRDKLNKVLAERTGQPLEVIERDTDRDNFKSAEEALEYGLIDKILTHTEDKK
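FRET quenching reversal measured ClpP activation: 10 microg/mL B. subtilis ClpP at pH 8 with the FRET-FV decapeptide, read at 430 nm after 320 nm excitation. The 20-min minus 0-min signal was scaled between DMSO/no-enzyme wells and ADEP (5.8 microM final).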
D3 ag: agonists of human D3 dopamine receptor; P35462; D3R DiscoveRx beta-arrestin cells, luminescence, 90 min; 410,000 compounds, 0.58% hits; max activation, %; AID 652048; in the data active = max activation above about 30%; also: 0% is about no effect
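Cells at 1500/well, incubated overnight, then treated with pinned compounds (dopamine as control) for 90 min at 37 degrees C. DiscoveRx reagent added for 30 - 60 minutes at room temperature; luminescence read.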
TDP1 cell noCPT: qHTS for Inhibitors of human tyrosyl-DNA phosphodiesterase 1 (TDP1): qHTS in cells in absence of CPT; 420,000 compounds, 15% hits; Potency, µM (doses to about 46.2 µM), for the others: at the highest dose activity change, negative = growth inhibition, hits mostly inhibitors; DT40 Tdp1-/- hTDP1 cells, no CPT, ATP luminescence, 48 h; also: potency is read from the fitted curve at half-maximal effect; % is scaled to controls: 0 for no effect and ±100 for the full control effect; nearly all actives have a fitted effect of over 55% in size
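Camptothecin absent (DMSO only). Human TDP1-complemented DT40 knockout cells, 400 cells/well, 37 °C for minimum 48 hr; ATP measured via CellTiter-Glo, 30 min dark incubation, luminescence.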
An asterisk follows results filed as active; i = inactive; ? = inconclusive; / = no result given. Unless noted, calls follow the shape of the dose curve; as a rule, active = well fitted inhibition curve with a large enough effect; inconclusive = small, poorly fitted or top-dose-only effect; inactive = flat fitted curve, though single readings scatter.

SMILES	D3 antag	IL-1B inflam inh	TDP1 cell CPT	ClpP mod	D3 ag	TDP1 cell noCPT
CSc1nnc(NC(=O)c2nc(S(=O)(=O)Cc3ccccc3)ncc2Cl)s1	?	-100*	12µM*	/	0	16µM*
COc1ccc(Cn2c(C(=O)O)c(CNCC(C)c3ccccc3)c3ccc(OC)cc32)cc1 (configuration not stated)	/	/	?	-19%	5	23µM*
CCOc1cccc(C(=O)Nc2ccc3[nH]ncc3c2)c1	6	-22	7%	-2%	3	-15%
CCN1C(=O)N[C@@H](c2ccccc2)[C@H](C(=O)OC)[C@H]1C	0	1	4%	-6%	-21	-7%
CSc1nc2c([nH]1)c(=S)n(C)c(=O)n2C	3	-20	5.8µM*	/	2	5.2µM*
CC(C)Cc1nc2oc3c(=O)[nH]cnc3c2c2c1CCCC2	-9	11	2%	?	-2	2%
CN(C)C(=O)CSc1n[nH]c(=O)n1CCc1ccccc1	6	6	-1%	/	3	6%
CCOC(=O)c1sc2ncnc(N3CCN(CC)CC3)c2c1C	5	2	15%	/	3	?
CN(C)c1ccc(/C=C/c2cc3ccccc3cn2)cc1	/	/	0.45µM*	-4%	/	0.45µM*
Cc1cc(NC(=O)c2cc([N+](=O)[O-])ccc2Cl)no1	-24	?	?	0%	0	16µM*
Nc1c(C(=O)Nc2ccccc2)c2nc3ccccc3nc2n1CCCN1CCOCC1	18	-78*	?	/	-17	?
CCC(Sc1nc2c(sc3ccccc32)c(=O)n1CCc1ccc(OC)c(OC)c1)C(=O)N(CC)CC (configuration not stated)	/	/	6.5µM*	-14%	-5	5.8µM*
Cn1c(=O)c2c(nc(NCCCO)n2Cc2cccc(C(F)(F)F)c2)n(C)c1=O	8	11	18µM*	0%	-7	15µM*
COc1ccc(Br)cc1CNC(=O)CCc1cn(Cc2ccc(C)cc2)c2ccccc12	/	/	?	-16%	4	23µM*
Cc1nnsc1C(=O)N1CCC(CO)(Cc2ccccc2Cl)CC1	-8	-3	?	/	-12	?
NC(=O)c1ccc(N=C2C(=O)Nc3ccc([N+](=O)[O-])cc32)cc1	-62*	31	-10%	1%	-3	?
COc1ccc(-c2cc(C(=O)NCCc3ccccc3)c3c(-c4ccccc4)[nH]nc3n2)cc1	/	/	?	13µM*	1	?
CCCOc1ccc(/C=N/NC(=O)C2CCCN2S(=O)(=O)c2ccc(Cl)cc2)cc1 (configuration not stated)	-3	-4	16µM*	1%	9	?
CC(C)CNC(=O)C(=O)NCC1OCCCN1S(=O)(=O)c1ccc2c(c1)OCCO2 (configuration not stated)	-10	i	5%	1%	3	-2%
CC1(C(=O)NS(=O)(=O)c2ccccc2Cl)CCN1C(=O)c1ccccc1 (configuration not stated)	11	-17	-16%	2%	8	-1%
O=C(N[C@@H]1CCC(=O)N(CC[C@H](Sc2ccc(Br)cc2)c2ccccc2)CC1)OCc1ccccc1	?	?	26µM*	-2%	-25	18µM*
Cc1occc1-c1nnc(SCC(=O)N2CCOCC2)n1Cc1ccco1	17	1	-2%	0%	0	-8%
COc1ccc(C(=O)CN2CCN(c3ccc(F)cc3)CC2)cc1	-2	7	1%	-2%	3	-7%
Cc1cccn2c(=O)c3cc(C(=O)NC(C)c4ccccc4)c(=N)n(CCCn4ccnc4)c3nc12 (configuration not stated)	8	-83*	?	/	10	?
Clc1ccc(C=Cc2ccccn2)c(Cl)c1	6	18	?	/	6	-22%
SMILES	D3 antag	IL-1B inflam inh	TDP1 cell CPT	ClpP mod	D3 ag	TDP1 cell noCPT
CCOc1cc(Cn2c(-c3ccc(O)c(OCC)c3)nc3ccccc32)ccc1O	/	/	?	10µM*	7	?
C[C@@H]1CN([C@H](C)CO)C(=O)c2c(c3ccccc3n2C)-c2ccccc2CO[C@H]1CN(C)C(=O)CCC(F)(F)F	5	14	?	-10%	-6	?
COc1cccc(C(C)(O)c2nc(-c3ccc(F)c(Cl)c3)cs2)c1 (configuration not stated)	-5	-23	?	-4%	-4	?
CC(C)c1ccc(/C=C(\c2nc3ccccc3[nH]2)S(=O)(=O)c2ccccc2)cc1	-73*	-103*	4.6µM*	-2%	-11	4.6µM*
Cc1ccc(N=Cc2c(O)c3ccccc3oc2=O)cc1F	1	22	5%	-4%	4	16%
O=c1[nH]c(=O)n(Cc2ccco2)c2c1C(C(F)(F)F)(C(F)(F)F)N=C(C1CCCCC1)N2	15	6	?	-12%	2	-18%
COc1ccc(S(=O)(=O)N(CC(=O)Nc2cccc(C(F)(F)F)c2)c2ccc(C)cc2)cc1	/	/	?	-1%	-15	23µM*
Cc1cccc(/C=C2\Sc3ccc(C(=O)N4CCOCC4)cc3N(C)C2=O)c1	-7	-9	?	1%	-4	?
CC(C)(C)C(=O)Nc1ccc(-c2cc3cc(Cl)ccc3o2)cc1	34	0	-29%	-13%	-13	-26%
CCOc1cc(N2CCOCC2)c(OCC)cc1NCC(=O)N1CCN(Cc2ccccc2)CC1	-2	-1	?	/	7	?
COc1ccc(CN2CCC2(C)C(=O)NCc2ccc3c(c2)OCO3)c2ccccc12 (configuration not stated)	4	12	23µM*	-2%	15	?
O=C(O)CC(NS(=O)(=O)c1ccc(Br)s1)c1ccccc1 (configuration not stated)	/	/	-15%	0%	3	-6%
NC(=O)C1CCN(c2oc(/C=C/c3ccc(F)cc3)nc2S(=O)(=O)c2ccccc2)CC1	-12	-26	-11%	4%	1	12%
O=C(Nc1nnc(-c2cc(Cl)ccc2Cl)o1)c1ccc2c(c1)OCCO2	/	/	?	-2%	1	16µM*
O=C(NC(=S)N1CCN(c2ccccc2)CC1)c1ccc(S(=O)(=O)N2CCOCC2)cc1	-2	-10	?	0%	3	?
COc1ccccc1/C=N/NC(=O)CC(=O)NCc1ccccc1	-24	-51*	-1%	/	-8	-11%
Fc1cccc(-c2nnn3c2nc(NCCc2ccccc2)c2ccccc23)c1	/	/	5%	-19%	19	-14%
